The supplement of paper PMC6135742
Counter-ions that a name gives are not always drawn. ± gives the standard deviation of the averaged measurements. Whole data set: some 2,600 compounds, median “total cell number (DAPI+ nuclei) relative to DMSO vehicle control” near -1.4, cut for the lowest 2% near -23. For the sample, the lowest values were picked, then their nearest neighbours and some compounds at random.

Each compound was assayed on jimpy (Plp1 jimpy) mouse iPSC-derived oligodendrocyte progenitor cells (assay: total cell number (DAPI+ nuclei) relative to DMSO vehicle control (SDs above negative control mean); higher = more surviving cells). Details: 10 µM; 3 days.
Description: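 Primary phenotypic screen of >3,000 bioactive compounds (Selleck L1700 and Sigma LO1280 libraries) at a single dose of 10 µM. Compounds were added to jimpy (Plp1 mutant) mouse iPSC-derived OPCs at the start of thyroid hormone-induced oligodendrocyte differentiation, one well per compound in 384-well plates. After 3 days cells were stained for MBP, Sox10 and DAPI and imaged with an Operetta system. MBP+ oligodendrocyte number and total cell number were expressed as the number of SDs above the mean of the DMSO negative control on the same plate (n=16 control wells per plate). Hits were defined as >=4 SD for oligodendrocytes and >=2 SD for total cells.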
`CCCCCN(CCCOC)C(=O)C(CCC(=O)O)NC(=O)c1ccc(Cl)c(Cl)c1` (stereo not given) [Loxiglumide] showed a total cell number of -0.322. Work on `CC[C@@H]1C(=O)N(C)c2cnc(Nc3ccc(C(=O)NC4CCN(C)CC4)cc3OC)nc2N1C1CCCC1` yielded a total cell number of -26.1. In the case of `COc1cc(OC2CCN(C)CC2)ccc1Nc1ncc2c(n1)n(C1CCCC1)c(=O)n2C`, the total cell number is reported as -7.07. `CC[C@@H]1C(=O)N(C)c2cnc(Nc3ccc(C(=O)N[C@H]4CC[C@H](N5CCN(CC6CC6)CC5)CC4)cc3OC)nc2N1C(C)C` [Volasertib (BI 6727)] was tested, and the total cell number was -14.6. For `CN1C2=CC(=O)/C(=N\NC(N)=O)C=C2CC1S(=O)(=O)O` (stereo not given) [Carbazochrome sodium sulfonate (AC-17)], the total cell number was -0.411. With `CC1=C(C(=O)OC(C)C)C(c2cccc([N+](=O)[O-])c2)C(C(=O)OC2CN(C(c3ccccc3)c3ccccc3)C2)=C(N)N1` (stereo not given) [Azelnidipine] the total cell number was -12.3. In the case of `CNCc1cc(-c2ccccc2F)n(S(=O)(=O)c2cccnc2)c1`, the total cell number is reported as -1.01. With `CNC(=O)c1cc(Oc2ccc(NC(=O)Nc3ccc(Cl)c(C(F)(F)F)c3)c(F)c2)ccn1` [Regorafenib (BAY 73-4506)] the total cell number was 0.684. `C=CC(=O)Nc1cccc(Nc2nc(Nc3ccc(Oc4ccnc(C(=O)NC)c4)cc3)ncc2F)c1` gave a total cell number of -15. `CCC(=O)Nc1cccc(Oc2nc(Nc3ccc(N4CCN(C)CC4)cc3OC)ncc2Cl)c1` was tested, and the total cell number was -15.2. Work on `C=CCn1c(=O)c2cnc(Nc3ccc(N4CCN(C)CC4)cc3)nc2n1-c1cccc(C(C)(C)O)n1` yielded a total cell number of -14.6. `COc1cc(N2CCC(N3CCN(C)CC3)CC2)ccc1Nc1ncc(Cl)c(Nc2ccccc2S(=O)(=O)C(C)C)n1` was tested, and the total cell number was -27.1. `C=CC(=O)Nc1cccc(Nc2nc(Nc3ccc(N4CCN(C(C)=O)CC4)cc3OC)ncc2C(F)(F)F)c1` showed a total cell number of -15.5. `Cc1cc(Nc2ncc(Cl)c(Nc3ccccc3S(=O)(=O)C(C)C)n2)c(OC(C)C)cc1C1CCNCC1` gave a total cell number of -16.3. Work on `C=CC(=O)Nc1cccc(Sc2nc(Nc3ccc(N4CCN(C)CC4)cc3)ncc2Cl)c1` yielded a total cell number of -26.9. For `Cc1cnc(Nc2ccc(N3CCN(C)CC3)cc2)nc1Nc1cccc(S(=O)(=O)NC(C)(C)C)c1`, the total cell number was -12.1. For `C=CC(=O)Nc1cccc(Oc2nc(Nc3ccc(N4CCN(C)CC4)cc3OC)ncc2Cl)c1`, the total cell number was -24.9. Compound `C=CC(=O)Nc1cccc(Oc2nc(Nc3ccc(N4CCN(C)CC4)cc3)ncc2Cl)c1` has a total cell number of -26.9. For `CNC(=O)c1ccccc1Nc1nc(Nc2ccc(N3CCOCC3)cc2OC)ncc1Cl`, the total cell number was -12.2. Work on `Cn1c(=O)c(-c2c(Cl)cccc2Cl)cc2cnc(Nc3ccc(N4CCOCC4)cc3)nc21` yielded a total cell number of -9.85. With `CC(C)(CO)Cc1cc(C(C)(C)C)c(O)c(C(C)(C)C)c1` the total cell number was 1.01. Compound `COC(=O)C1=C(C)NC(C)=C(C(=O)OC(C)(C)CN(C)CCC(c2ccccc2)c2ccccc2)C1c1cccc([N+](=O)[O-])c1` (stereo not given) [Lercanidipine hydrochloride hemihydrate] has a total cell number of -8.91. In the case of `CC(C)(NS(=O)(=O)c1ccc(Oc2ccc(F)cc2)cc1)C(=O)NO`, the total cell number is reported as -2.86. With `CC(N)(Cc1ccc(O)c(O)c1)C(=O)O` (racemic) [(±)-3-(3,4-dihydroxyphenyl)-2-methyl-DL-alanine] the total cell number was -2.34. Work on `N=C(N)SCCN` [2-(2-Aminoethyl)isothiourea dihydrobromide] yielded a total cell number of -2.29. `O=C(NC1CCOCC1)c1ccc(-c2cc(-c3c[nH]nc3-c3ccccn3)ccn2)cc1` was tested, and the total cell number was -0.803. `CCCCNc1ncc(-c2ccc(CN3CCOCC3)cn2)c(NC2CCC(O)CC2)n1` (stereo not given) gave a total cell number of -8.26. `O=C(Nc1c[nH]nc1-c1nc2ccc(CN3CCOCC3)cc2[nH]1)NC1CC1` was tested, and the total cell number was -22.6. `O=C(O)Cn1nnc(-c2cc(N3CCC(Oc4cc(F)ccc4Br)CC3)no2)n1` was tested, and the total cell number was 3.6. Work on `CC(C)N(CCCNC(=O)Nc1ccc(C(C)(C)C)cc1)C[C@H]1O[C@@H](n2cc(Br)c3c(N)ncnc32)[C@H](O)[C@@H]1O` yielded a total cell number of -7.77. With `CN(C)Cc1cccc(N/C(=C2\C(=O)Nc3cc(C(N)=O)ccc32)c2ccccc2)c1` the total cell number was -14.3. Compound `COC(=O)c1ccc2c(c1)NC(=O)/C2=C(\Nc1ccc(N(C)C(=O)CN2CCN(C)CC2)cc1)c1ccccc1` [Nintedanib (BIBF 1120)] has a total cell number of -23. `CCS(=O)(=O)Nc1ccc2c(c1)/C(=C(/Nc1ccc(CN3CCCCC3)cc1)c1ccccc1)C(=O)N2` [Hesperadin] was tested, and the total cell number was -17.7. `C[C@@H]1O[C@@H](OC[C@H]2O[C@@H](Oc3c(-c4ccc(O)c(O)c4)oc4cc(O)cc(O)c4c3=O)[C@H](O)[C@@H](O)[C@@H]2O)[C@H](O)[C@H](O)[C@H]1O` [Rutin] was tested, and the total cell number was -0.749. With `CCCNS(=O)(=O)Nc1ncnc(OCCOc2ncc(Br)cn2)c1-c1ccc(Br)cc1` [Macitentan] the total cell number was -0.584. Work on `CC(C)[C@H](NC(=O)c1ccc2ccccc2n1)C(=O)N[C@@H](CC(=O)O)C(=O)COc1c(F)cccc1F` yielded a total cell number of 15.6. Work on `CC(C)C[C@H](NC(=O)[C@@H](NC(=O)c1cccc(-c2ccccc2)n1)[C@@H](C)O)B(O)O` yielded a total cell number of -22.6. Work on `CC(C)C[C@H](NC(=O)[C@H](Cc1ccccc1)NC(=O)c1cnccn1)B(O)O` [Bortezomib (PS-341)] yielded a total cell number of -20.2. In the case of `C=CC(N)CCC(=O)O` (racemic) [(±)-gamma-Vinyl GABA], the total cell number is reported as -0.562. With `COc1ccc(C2CC(=O)c3c(O)cc(OC4OC(COC5OC(C)C(O)C(O)C5O)C(O)C(O)C4O)cc3O2)cc1OC` (stereo not given) [Methyl-Hesperidin] the total cell number was -1.13. Work on `NCC(O)c1ccc(O)c(O)c1` (racemic) [(±)-Norepinephrine (+)bitartrate] yielded a total cell number of 0.169. `COc1cccc(C(=O)NCCN2CCN(c3ccc(Cl)cc3)CC2)c1` was tested, and the total cell number was -2.1. `Cc1nc(Nc2ncc(C(=O)Nc3c(C)cccc3Cl)s2)cc(N2CCN(CCO)CC2)n1` [Dasatinib] was tested, and the total cell number was -22.6. `CNC(=O)c1ccc2cc([C@@]3(O)CCn4cncc43)ccc2c1` [TAK-700 (Orteronel)] gave a total cell number of 0.9. In the case of `CC1(C)S[C@@H]2[C@H](NC(=O)C(C(=O)O)c3ccccc3)C(=O)N2[C@H]1C(=O)O` (stereo not given in full) [Carbenicillin disodium], the total cell number is reported as 0.323. In the case of `N#CCNC(=O)c1ccc(-c2ccnc(Nc3ccc(N4CCOCC4)cc3)n2)cc1`, the total cell number is reported as -12.5. For `Cc1nc(N)sc1-c1ccnc(Nc2ccc(N3CCOCC3)cc2)n1`, the total cell number was -22.6. `O=C(Nc1ccc(-c2ccnc(Nc3ccc(N4CCOCC4)cc3)n2)cc1)C1CCCN1` (stereo not given) showed a total cell number of -12.4. `CC(C)OC(=O)C(C(=O)OC(C)C)=C1SC=CS1` [Malotilate] was tested, and the total cell number was 7.42. Compound `COc1ccc(C2(CNC(=O)c3ccc(NC(=O)c4ccco4)cc3)CCOCC2)cc1` has a total cell number of -6.22. `CCc1cccc(CC)c1NC(=O)N1Cc2[nH]nc(NC(=O)c3ccc(N4CCN(C)CC4)cc3)c2C1` was tested, and the total cell number was -17.5. With `CO[C@@H](C(=O)N1Cc2[nH]nc(NC(=O)c3ccc(N4CCN(C)CC4)cc3)c2C1)c1ccccc1` the total cell number was -24.2. With `COc1cc2c(Oc3ccc4[nH]c(C)cc4c3F)ncnc2cc1OCCCN1CCCC1` [Cediranib (AZD2171)] the total cell number was -26.9. `Cc1cc2c(F)c(Oc3ncnn4cc(OC[C@@H](C)O)c(C)c34)ccc2[nH]1` gave a total cell number of -1.9. For `Cc1cc2c(F)c(Oc3ncnn4cc(OC[C@@H](C)OC(=O)[C@H](C)N)c(C)c34)ccc2[nH]1`, the total cell number was -4.11. In the case of `CN(C)C(=O)[C@H](O)[C@H](Cc1ccccc1)NC(=O)c1cc2cc(Cl)ccc2[nH]1`, the total cell number is reported as 0.79 ± 0.2. Work on `CCCC(CCC)C(=O)O[C@H]1C[C@H]2CC[C@@H](C1)[N+]2(C)C` [Anisotropine methyl bromide] yielded a total cell number of 12.1. `Cc1c(CN2CCN(C(=O)[C@H](C)O)CC2)sc2c(N3CCOCC3)nc(-c3cnc(N)nc3)nc12` showed a total cell number of -11.4. For `COc1ccc(-c2nc(N3CCOCC3)c3sc(CN(C)c4ncc(C(=O)NO)cn4)cc3n2)cn1`, the total cell number was -10.4. In the case of `CS(=O)(=O)N1CCN(Cc2cc3nc(-c4cccc5[nH]ncc45)nc(N4CCOCC4)c3s2)CC1`, the total cell number is reported as -23.7. Compound `O=c1cc(-c2ccccc2)oc2cc(O)c(O)c(O)c12` [Baicalein] has a total cell number of -6.52. Work on `CCCCOc1ccc(C(=O)Nc2ccc(F)cc2F)cc1` yielded a total cell number of 1.72. In the case of `CCCCCCCCCCCC1=C(O)C(=O)C=C(O)C1=O` [Embelin], the total cell number is reported as 1. `COc1cc(Nc2ncc3c(n2)-c2ccc(Cl)cc2C(c2c(F)cccc2OC)=NC3)ccc1C(=O)O` [Alisertib (MLN8237)] gave a total cell number of -12.8. In the case of `Cc1ccc(-c2cc(C(F)(F)F)nn2-c2ccc(S(N)(=O)=O)cc2)cc1` [Celecoxib], the total cell number is reported as 0.578 ± 0.53. In the case of `NCC(=O)Nc1ccc(-n2nc(C(F)(F)F)cc2-c2ccc3c(ccc4ccccc43)c2)cc1`, the total cell number is reported as -26.5. `NS(=O)(=O)c1ccc(-n2nc(C(F)(F)F)cc2-c2ccc(Cl)cc2)cc1` showed a total cell number of 0.298. `CCCCc1nc2cc(/C=C/C(=O)NO)ccc2n1CCN(CC)CC` [Pracinostat (SB939)] showed a total cell number of -12.2. With `Cc1[nH]c(/C=C2\C(=O)Nc3ccccc32)c(C)c1CCC(=O)O` [TSU-68 (SU6668, Orantinib)] the total cell number was -0.233. `CCN(CC)CCNC(=O)c1c(C)[nH]c(/C=C2\C(=O)Nc3ccc(F)cc32)c1C` [Sunitinib malate] gave a total cell number of -11.2. In the case of `CCN(CC)CCNC(=O)c1cc(S(C)(=O)=O)ccc1OC` [Tiapride hydrochloride], the total cell number is reported as -1.15. Work on `CCN(CC)CCNC(=O)c1c(C)[nH]c(/C=C2\C(=O)Nc3ccc(F)cc32)c1C` [Sunitinib Malate] yielded a total cell number of -26.5. With `C[N+](C)(C)CC(O)CC(=O)[O-]` (racemic) [DL-Carnitine HCl] the total cell number was 2.24. Compound `CC(=O)C(C)=O` [2,3-Butanedione] has a total cell number of -1.17. `CC[C@H]1OC(=O)C[C@@H](O)[C@H](C)[C@@H](O[C@@H]2O[C@H](C)[C@@H](O)[C@H](N(C)C)[C@H]2O)[C@@H](CCN2C[C@H](C)C[C@H](C)C2)C[C@@H](C)C(=O)/C=C/C(C)=C/[C@@H]1CO[C@@H]1O[C@H](C)[C@@H](O)[C@@H](OC)[C@H]1OC` [Tilmicosin] gave a total cell number of -3.95.
